PubChem BioAssay AID886 (National Center for Advancing Translational Sciences (NCATS), 2007)
Values joined by “and” are separate entries in the source; they are usually repeats but may differ in a detail not shown here. Equal values may be shown once. The whole screen tested about 73,000 compounds, of which about 2,500 (3.4%) were called active. Inconclusive results (about 7%) are left out. The full list was thinned out, with actives kept by preference. A number with no mark means an inactive call. Calls come from the whole dose curve; as a rule, active = well fitted inhibition curve with a large enough effect; inconclusive = small, poorly fitted or top-dose-only effect; inactive = no such curve, though single readings can be large or run the other way.
% is set by controls: 0 for no effect and ±100 for the full control effect; potency is the fitted concentration of half-maximal effect.
Note: nearly all actives have a fitted effect of over 60% in size.

What follows are compounds tested against 3-hydroxyacyl-CoA dehydrogenase type-2 (Homo sapiens) (UniProt Q99714) (assay: qHTS Assay for Inhibitors of HADH2 (Hydroxyacyl-Coenzyme A Dehydrogenase, Type II)). Settings: recombinant HADH2, NADH fluorescence, beta-hydroxybutyryl-CoA; series mostly up to 57.1 µM; activity change, negative = inhibition: at the top concentration.
Sequence of 3-hydroxyacyl-CoA dehydrogenase type-2 (Homo sapiens) (Q99714 whole entry, looked up): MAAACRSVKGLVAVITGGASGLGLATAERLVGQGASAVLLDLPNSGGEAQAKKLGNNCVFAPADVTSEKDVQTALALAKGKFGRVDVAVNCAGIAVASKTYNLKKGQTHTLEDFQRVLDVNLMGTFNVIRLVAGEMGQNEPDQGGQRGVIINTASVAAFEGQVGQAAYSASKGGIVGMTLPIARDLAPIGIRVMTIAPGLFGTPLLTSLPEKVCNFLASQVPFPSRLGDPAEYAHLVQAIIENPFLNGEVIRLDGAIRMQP
Sequence of 3-hydroxyacyl-CoA dehydrogenase type-2 (Homo sapiens) (Q99714 whole entry, looked up): as above
Text: Assay Overview: NIH Molecular Libraries Screening Centers Network [MLSCN] NIH Chemical Genomics Center [NCGC] Structural Genomics Consortium [SGC] Grant Number: None HADH2: Hydroxyacyl-Coenzyme A dehydrogenase, type II, was supplied by researchers at the Structural Genomics Consortium, Oxford University lab (PI Udo Oppermann). The mitochondrial enzyme 17-hydroxysteroid dehydrogenase type 10 (HSD17-10) previously classified as type II hydroxyacyl-CoA dehydrogenase (HADH2) catalyzes the NAD+ dependent oxidation of a variety of substrates including acyl-CoAs, androgens and neurosteroids as well as bile acids(Shafqat N, Marschall HU, Filling C, et al. Biochemical Journal. 2003;376(Pt 1):49-60). The role in neurodegeneration by binding to amyloid-peptide led to its identification (Oppermann UC, et al FEBS Letters. 1999;451(3):238-242 and Yan SD, et al. Nature. 1997;389(6652):689-695), and mutations in its gene appear to be causative for 2-methyl-3-hydroxybutyryl-CoA dehydrogenase deficiency (Ofman R, et al. American Journal of Human Genetics. 2003;72(5):1300-1307). The enzyme was produced by E.coli fermentation as His-tagged recombinant for the purpose of X-ray structure determination, and had been mass-spectrometry characterized. Inhibition of HADH2 activity was screened by utilizing beta-hydroxybutyryl coenzyme A as an electron donor and NAD+ as an electron acceptor/cofactor. An increase in the fluorescence intensity due to conversion of NAD+ to NADH was used to measure the enzyme activity.
Assay Protocol: Buffer: 100 mM Tris-HCl pH 9.0, containing 0.01 % Tween-20. Reagents/Controls: Buffer in columns 3 and 4 as negative control (no enzyme). Substrate/cofactor solution: 1 mM NAD+ and 90 uM beta-hydroxybutyryl coenzyme A (Sigma-Aldrich, St. Louis, MO) final concentrations dispensed throughout the plate. Enzyme: 20 nM HADH2 final concentration in columns 1, 2, 5-48. Column 1 is neutral (100% activity). Column 2 contained titration of apomorphine (Sigma-Aldrich, A 4393, PubChem CID 2215, top concentration 500 uM, then 1:2 dilution in duplicate) Assay Steps: Three uL of enzyme were dispensed to 1536-well Greiner black solid bottom plates. Compounds and controls (23 nL) were transferred via Kalypsys PinTool. The plates were incubated for 15 min at room temperature, and then 1 uL of substrate/cofactor solution was added to start the reaction. The plates were immediately transferred to and read every 30 seconds for 4 min on ViewLux High-throughput CCD imager (Perkin-Elmer) using 360 nm excitation and 450 nm emission fluorescence protocol. The fluorescence intensity difference between the last and the first time points was used to compute reaction progress.
With O=C(NCc1ccccn1)c1ccc2nc(-c3ccco3)c(-c3ccco3)nc2c1 the Potency was 5.01 µM (active).
With COC(=O)N1CCC[C@@]2(CCN(C(=O)NC(C)C)C2)C1 the “activity change, negative = inhibition” value was -4.88%.
In the case of CN1CCC2(CC1)CCN(S(=O)(=O)c1ccccc1)CC2, the “activity change, negative = inhibition” value is reported as 1.8%.
For Cc1ccccc1N1CCN(S(=O)(=O)C[C@@]23CC[C@H](C[C@H]2NC(=O)[C@@H](N)CCS(C)(=O)=O)C3(C)C)CC1, the “activity change, negative = inhibition” value was -9.48%.
In the case of COc1ccc(Oc2ncc3nc(-c4ccc(F)cc4)c(=O)n(C)c3n2)cc1, the “activity change, negative = inhibition” value is reported as 4.58%.
With Fc1ccc(-c2nnc(CSc3nnc(-c4ccc5c(c4)OCO5)o3)o2)cc1 the “activity change, negative = inhibition” value was 6.68%.
With CS(=O)(=O)N1CCN(C(=O)c2cc3ccccc3oc2=O)CC1 the “activity change, negative = inhibition” value was -7.15%.
Work on O=C1[C@H]2[C@H]3[C@H](O)[C@H](O)C/C(=N/OCc4ccccc4)[C@H]3CC[C@@H]2C(=O)N1Cc1ccccc1 yielded an activity change, negative = inhibition of -3.88% [at 11.4 µM].
COc1ccc(OC)c(Nc2nc(-c3ccc(O)c(O)c3)cs2)c1 was tested, and the Potency was 0.126 µM (active).
In the case of O=c1[nH]nc(Cc2ccccn2)c2ccccc12, the “activity change, negative = inhibition” value is reported as -3.94%.
In the case of CC(=O)c1c(N2CCOCC2)nc(=S)n(-c2cc(C)ccc2C)c1C, the “activity change, negative = inhibition” value is reported as 0.579%.
Cc1nc2cnc(N3CCN(C)CC3)nc2n(C[C@H]2CCCO2)c1=O was tested, and the “activity change, negative = inhibition” value was 75.2%.
In the case of COc1ccc(C(=O)n2nc(-c3ccc(C)cc3)nc2N)cc1OC, the Potency is reported as 31.6 µM (active).
For CS(=O)(=O)N1CCC2(CC1)CN(Cc1cc(C(F)(F)F)cc(C(F)(F)F)c1)C2, the “activity change, negative = inhibition” value was 7.84%.
CCOc1nc(OCC)nc(-n2cc(-c3ccccc3)nn2)n1 was tested, and the “activity change, negative = inhibition” value was 5.08%.
COCCn1c(=O)c(C)nc2cnc(N(C)C)nc21 was tested, and the “activity change, negative = inhibition” value was -8.66%.
In the case of Cc1ccc(OCC(=O)Nc2ccc(-c3nnc(-c4ccco4)o3)cc2)cc1, the “activity change, negative = inhibition” value is reported as 13.8%.
In the case of Cc1nc2cnc(N3CCN(C)CC3)nc2n(CCC#N)c1=O, the “activity change, negative = inhibition” value is reported as 46.9%.
In the case of CCC[C@@H]1C[C@@]1(CCC)C(NS(=O)(=O)c1cccc2cccnc12)c1ccc(Cl)cc1 (stereo partly drawn), the “activity change, negative = inhibition” value is reported as -3.66%.
CC(C)CSC[C@@H]1O[C@H](n2cnc3c(N)nccc32)[C@H](O)[C@@H]1O gave an activity change, negative = inhibition of 7.39% [at 11.4 µM].
With Oc1c(CN2CCOCC2)ccc(CN2CCOCC2)c1O the Potency was 0.316 µM (active).
For C[C@@H]1C[C@H]2[C@@H]3C[C@H](F)C4=CC(=O)C=C[C@@]4(C)[C@]3(F)[C@H](O)C[C@]2(C)[C@@]1(O)C(=O)CO, the activity change, negative = inhibition was 1.79% [at 25.6 µM].
With C[C@]12C=CC(=O)C=C1CC[C@@H]1[C@@H]2C(=O)C[C@@]2(C)[C@H]1CC[C@]2(O)C(=O)CO the “activity change, negative = inhibition” value was 7.63%.
In the case of COc1cccc(C(=O)c2cc3ccc(O)cc3oc2=O)c1, the “activity change, negative = inhibition” value is reported as -27.7%.
With COc1ccc(CCn2c(-c3ccco3)nc3nc4ccccc4nc32)cc1OC the “activity change, negative = inhibition” value was -13.7%.
For O=C1C[C@@H](O)[C@@H](O)[C@H]2[C@@H]3C(=O)N(Cc4ccc5c(c4)OCO5)C(=O)[C@@H]3CC[C@H]12, the activity change, negative = inhibition was -4.62% [at 11.4 µM] and -11.5% [at 11.4 µM].
For N[C@@H](C(=O)O)c1ccc(P(=O)(O)O)cc1, the “activity change, negative = inhibition” value was 11%.
Work on C[C@@H]1CC[C@H]2[C@H](C)[C@H]3[C@H](C[C@H]4[C@@H]5CC=C6C[C@@H](O)CC[C@@]6(C)[C@@H]5C[C@@H](O)[C@]34C)N2C1 yielded an activity change, negative = inhibition of -8.91% [at 11.4 µM].
With CCc1c(C)nc2cc(-c3cccs3)[nH]n2c1=O the Potency was 39.8 µM (active).
CCN1C(=O)/C(=C\N2CCN(c3cccc(Cl)c3)CC2)SC1=S was tested, and the “activity change, negative = inhibition” value was -1.99%.
For COC(=O)[C@@]1(Cc2ccc(F)cc2)[C@@H]2[C@@H](CC(=O)[C@H]2CC(=O)C(=O)N2CCCC2)CN1C(=O)c1ccccc1, the “activity change, negative = inhibition” value was -3.47%.
With O=C(c1ccco1)N1CCC2(CC1)CN(c1ncccn1)C2 the “activity change, negative = inhibition” value was 2.51%.
COC(=O)C(C(=O)OC)[C@@H]1CCCC(=O)C1 showed an activity change, negative = inhibition of 12% [at 11.4 µM].
O=C(COC(=O)c1ccc(Oc2ccccc2)cc1)Nc1nnc(-c2ccccc2)o1 was tested, and the “activity change, negative = inhibition” value was 2.91%.
With CCOC(=O)Cc1csc(NC(=O)Nc2ccccc2)n1 the “activity change, negative = inhibition” value was -0.891%.
O=C1OCCC=C1[C@@H](O)CCc1ccccc1 was tested, and the activity change, negative = inhibition was -6.14% [at 11.4 µM].
With COc1ccc(-c2cc3ccc(OCc4nn[nH]n4)cc3oc2=O)cc1 the Potency was 3.16 µM (active).
With COC(=O)[C@@]1(Cc2ccc(OC)cc2)[C@H]2c3cc(C(=O)N4CCCC4)n(Cc4ccc(OC(F)(F)F)cc4)c3C[C@H]2CN1C(=O)c1ccccc1 the “activity change, negative = inhibition” value was 5.27%.
Cn1c(C(=O)NCCc2ccsc2)cc2c(=O)n(C)c3ccccc3c21 was tested, and the “activity change, negative = inhibition” value was 11.1%.
CCC(=O)Nc1ccc(C(=O)Nc2ccc3c(c2)C(=O)N(CC2CCCO2)C3=O)cc1 (stereo not drawn) was tested, and the Potency was 10 µM (active).
CN(C)CCCNC(=O)c1ccc2[nH]c3ccccc3c2c1 was tested, and the Potency was 25.1 µM (active).
In the case of CC(C)[C@@H](OCc1ccccc1)[C@H](C)/C=N\OC[C@@H](C)[C@H](OCc1ccccc1)C(C)C, the activity change, negative = inhibition is reported as 1.49% [at 11.4 µM].
For c1ccc2c(Nc3ccncc3)nc(-c3ccoc3)nc2c1, the “activity change, negative = inhibition” value was -3.7%.
In the case of CCC1=C/C(=C\c2ccc3c(c2)OCO3)C(=O)S1, the Potency is reported as 31.6 µM (active).
For Cc1ccc(-n2ncc3c2ncn2nc(-c4ccco4)nc32)c(C)c1, the “activity change, negative = inhibition” value was 13.7%.
For COC(=O)[C@@]1(Cc2ccccc2)[C@H]2c3cc(C(=O)N(C)C)n(CCSCCO)c3C[C@H]2CN1C(=O)c1ccccc1, the “activity change, negative = inhibition” value was 6.25%.
In the case of C[N+](C)(C)CCCCCNCC12CC3CC(CC(C3)C1)C2, the “activity change, negative = inhibition” value is reported as 8.85%.
Cc1ccc(NC(=O)c2cccc(N(C)C)c2)cc1NC(=O)c1ccc(O)cc1 was tested, and the “activity change, negative = inhibition” value was -1.28%.
